Laboratory results published in the supplement of paper PMC10338343.
± gives the standard deviation.

Columns and labels:
[1] = system: MILI (PIWIL2) piRISC loaded with piRNA #1 (26 nt); assay: pre-steady-state target cleavage rate (min^-1); guide: piRNA #1 5'p-UGAGGUAGUAGGUUGUAUAGUAUCCA; higher = faster piRNA-guided slicing of the target; conditions: auxiliary factor: 500 nM mouse GTSF1
Summary of the method: (§1)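 Cleave-'n-Seq: a transcribed, DNA-blocked target RNA library (0.1 nM) was mixed with 1 nM active affinity-purified piRISC carrying one synthetic guide, with or without 500 nM GTSF1 partner protein, in HEPES–potassium acetate buffer at 33 °C for 0–8 or 0–960 min. Uncleaved targets were sequenced and normalised to depth and to weakly complementary targets. Three trials were pooled, and k3 was capped at 0.0001 min^-1. The pre-steady-state cleavage rate came from a burst-and-steady-state fit.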

[2] = system: EfPiwi piRISC loaded with piRNA #1 (26 nt); assay: pre-steady-state target cleavage rate (min^-1); auxiliary factor: 500 nM Ephydatia muelleri Gtsf1; guide: piRNA #1 5'p-UGAGGUAGUAGGUUGUAUAGUAUCCA; higher = faster piRNA-guided slicing of the target
Summary of the method: as §1

[3] = system: MILI (PIWIL2) piRISC loaded with L1MC piRNA (26 nt); assay: pre-steady-state target cleavage rate (min^-1); guide: L1MC piRNA 5'p-UAACUAAAUACUAUGCAAGCUGUAGG; MIWI and MILI are mouse PIWI proteins and EfPiwi is from a freshwater sponge; tags in brackets are library labels; higher = faster piRNA-guided slicing of the target
Summary of the method: as §1

[4] = auxiliary factor: 500 nM mouse GTSF1

GGAGACGAUACUAUACAACCAACAACCUCA
pre-steady-state target cleavage rate [1]: 0.00726 ± 0.0036 | pre-steady-state target cleavage rate [2]: 0.00278 ± 0.0019

GGAGAGCGAUACUAUACAACCUACUACCUCA
pre-steady-state target cleavage rate [1]: 0.249 ± 0.02 | pre-steady-state target cleavage rate [2]: 0.0132 ± 0.006

GGAGAGGAUACUAUCACAACCUACUACCUCA
pre-steady-state target cleavage rate [1]: 0.136 ± 0.011 | pre-steady-state target cleavage rate [2]: 0.0777 ± 0.031

GGAGUGGAUACUAUACAACAUACUACCUCA
pre-steady-state target cleavage rate [1]: 0.0845 ± 0.0098 | pre-steady-state target cleavage rate [2]: 0.00987 ± 0.0037

GGAGACGAUACUAUACAACCUACUACCUUCA
pre-steady-state target cleavage rate [1]: 0.194 ± 0.018 | pre-steady-state target cleavage rate [2]: 0.0163 ± 0.0063

GGAGUCGAUACAAUACAACCUACUACCUCA
pre-steady-state target cleavage rate [1]: 0.177 ± 0.012 | pre-steady-state target cleavage rate [2]: 0.00908 ± 0.0047

GGAGACGAAACUAUUCAACCUACUACCUCA
pre-steady-state target cleavage rate [1]: 0.198 ± 0.021 | pre-steady-state target cleavage rate [2]: 0.00439 ± 0.0036

GGAGACCAUACUAUACAACCUACCACCUCA
pre-steady-state target cleavage rate [1]: 0.0975 ± 0.015 | pre-steady-state target cleavage rate [2]: 0.00474 ± 0.0033

GGAGACCAUACUAUACAACCUACUUCCACA
pre-steady-state target cleavage rate [1]: 0.0785 ± 0.018 | pre-steady-state target cleavage rate [2]: 0.0032 ± 0.0032

GGAGAGGAUACUAUACUACCUAGUACCUCA
pre-steady-state target cleavage rate [1]: 0.00407 ± 0.0037 | pre-steady-state target cleavage rate [2]: 0.00301 ± 0.0017

GGAGUGGAUACCAUACAACCUACUACCUCA
pre-steady-state target cleavage rate [1]: 0.231 ± 0.02 | pre-steady-state target cleavage rate [2]: 0.157 ± 0.051

GGAGUGGAUACUAUACAACCUAGAACCUCA
pre-steady-state target cleavage rate [1]: 0.0036 ± 0.0022 | pre-steady-state target cleavage rate [2]: 0.00464 ± 0.0024

GGAGACCUAACUAUACAACCUACUACGUGA
pre-steady-state target cleavage rate [1]: 0.0518 ± 0.018 | pre-steady-state target cleavage rate [2]: 0.0069 ± 0.0046

GGAGUGGAUAUUAUACAACCUACUACCUCA
pre-steady-state target cleavage rate [1]: 0.178 ± 0.0094 | pre-steady-state target cleavage rate [2]: 0.00879 ± 0.0043

GGAGACCAUAAUAUACAACCUACUACCUCA
pre-steady-state target cleavage rate [1]: 0.0982 ± 0.013 | pre-steady-state target cleavage rate [2]: 0.0856 ± 0.03

GGAGACCAUACUAUUCAACCUACUUCCUCA
pre-steady-state target cleavage rate [1]: 0.1 ± 0.022 | pre-steady-state target cleavage rate [2]: 0.00483 ± 0.0048

GGAGUCGAUACUAUACAACCUACUAGCUCA
pre-steady-state target cleavage rate [1]: 0.0244 ± 0.0057 | pre-steady-state target cleavage rate [2]: 0.00304 ± 0.0019

GGAGACGAUACUAUACUACCUACUACGUCA
pre-steady-state target cleavage rate [1]: 0.138 ± 0.019 | pre-steady-state target cleavage rate [2]: 0.00262 ± 0.0017

GGAGACCAAACUAUACAACCUACUACCUCA
pre-steady-state target cleavage rate [1]: 0.131 ± 0.036 | pre-steady-state target cleavage rate [2]: 0.0177 ± 0.0063

GGAGAGGUUACUAUACAACCUUCUACCUCA
pre-steady-state target cleavage rate [1]: 0.00963 ± 0.0021 | pre-steady-state target cleavage rate [2]: 0.00505 ± 0.0025

GGAGUGGAUACUAUACUACCUACAACCUCA
pre-steady-state target cleavage rate [1]: 0.117 ± 0.0096 | pre-steady-state target cleavage rate [2]: 0.00209 ± 0.0019

GGAGACGAUACAAUACAACCUACAACCUCA
pre-steady-state target cleavage rate [1]: 0.152 ± 0.018 | pre-steady-state target cleavage rate [2]: 0.00274 ± 0.0027

GGAGACCAUAGUAAACAACCUACUACCUCA
pre-steady-state target cleavage rate [1]: 0.0682 ± 0.009 | pre-steady-state target cleavage rate [2]: 0.00482 ± 0.0034

GGAGACGAAACUAUACAACCUACAACCUCA
pre-steady-state target cleavage rate [1]: 0.133 ± 0.031 | pre-steady-state target cleavage rate [2]: 0.00368 ± 0.0027

GGAGACCUUACUCUACAACCUACUACCUCA
pre-steady-state target cleavage rate [1]: 0.202 ± 0.02 | pre-steady-state target cleavage rate [2]: 0.0532 ± 0.019

GGAGACGAUAGUAUACAACCUACAACCUCA
pre-steady-state target cleavage rate [1]: 0.106 ± 0.011 | pre-steady-state target cleavage rate [2]: 0.00195 ± 0.0018

UCCUGGUACAGCUUGGAUAGUAUUUAGAUA
pre-steady-state target cleavage rate [3, 4]: 0.118 ± 0.038

UCCUGGUUGAGCUUGCAUAGUAUUUACAAA
pre-steady-state target cleavage rate [3, 4]: 0.0198 ± 0.0068

UCCUGGAUCUGCUUGCAUAGUAUUUUCAAA
pre-steady-state target cleavage rate [3, 4]: 0.0366 ± 0.0094

UCCUGGUACAGCUUGCAAUGUAUUUAGUAA
pre-steady-state target cleavage rate [3, 4]: 0.0576 ± 0.013

UCCUGGAUGUCGAACCAUACUAUUUAGUUA
pre-steady-state target cleavage rate ([3]; auxiliary factor: none (no GTSF1)): < 0.0001

UCCUGGAUGUGCUUGCAUAGUAUUUUGUAA
pre-steady-state target cleavage rate [3, 4]: 0.00939 ± 0.0045

UCCUGGUACAGCAUGCAUAGAAUUUAGUUA
pre-steady-state target cleavage rate [3, 4]: 0.197 ± 0.07

UCCUCCUUGAGCUUGCAUAGUAUUUAGAAA
pre-steady-state target cleavage rate [3, 4]: 0.145 ± 0.025

UCCUGGAUGUCGAUGCAUAGUAUGUAGUUA
pre-steady-state target cleavage rate [3, 4]: 0.0337 ± 0.0087

UCCUGGAACAGCUUGCAUAGUAUAUAGAUA
pre-steady-state target cleavage rate [3, 4]: 0.0877 ± 0.022
